Among all 5,900 compounds or so, about 100 (1.7%) were called active.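 The calls were made as follows: active = binding response below 72% of control, or above a set upper limit, though filed actives all read lower; inactive = the rest.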 The entries come from a sample that favours actives as a whole.

For the experiment, the target named is Mitogen-activated protein kinase kinase kinase 3 (Homo sapiens) (UniProt Q99759). In words: blockers of MEK5-MEKK3 PB1 association – biochemical, bead multiplex flow cytometry, single concentration, wildtype, confirmation (AID 1894).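 Also: 100% = DMSO only wells and 0% = binding blocked by excess unlabeled MEK5; lower values mean stronger disruption of MEK5 binding to MEKK3.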 The note with it: Alexa488-MEK5 binding to MEKK3, at 10 µM, hits give low values. On the technique in general: In flow cytometry, cells or beads pass a laser one at a time.
Chain of Mitogen-activated protein kinase kinase kinase 3 (Homo sapiens) (Q99759 whole entry, looked up): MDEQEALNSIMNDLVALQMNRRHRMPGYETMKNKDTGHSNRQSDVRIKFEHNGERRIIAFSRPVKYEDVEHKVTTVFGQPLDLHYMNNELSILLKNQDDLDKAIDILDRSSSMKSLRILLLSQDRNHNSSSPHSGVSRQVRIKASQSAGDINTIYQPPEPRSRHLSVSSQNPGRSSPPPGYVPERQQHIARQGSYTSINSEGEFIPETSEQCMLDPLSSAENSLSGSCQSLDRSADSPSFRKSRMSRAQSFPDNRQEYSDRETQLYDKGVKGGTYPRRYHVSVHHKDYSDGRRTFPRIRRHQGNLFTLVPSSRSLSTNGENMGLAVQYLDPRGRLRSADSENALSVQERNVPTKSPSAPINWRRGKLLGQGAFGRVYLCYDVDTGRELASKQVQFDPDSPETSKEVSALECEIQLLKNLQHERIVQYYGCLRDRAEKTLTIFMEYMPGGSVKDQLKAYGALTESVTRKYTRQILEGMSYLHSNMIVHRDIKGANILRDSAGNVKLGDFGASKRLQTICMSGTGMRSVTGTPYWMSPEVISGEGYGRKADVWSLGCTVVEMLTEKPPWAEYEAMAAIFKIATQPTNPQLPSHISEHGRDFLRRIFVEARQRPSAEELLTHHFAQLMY
For `C#CCOCCOCCOCCNc1nc(N2CCN(C(=O)C([C@@H](C)CC)n3cc(C(N)COC(=O)C(F)(F)F)nn3)CC2)nc(N2CCN(C(=O)[C@H](CCCCN)n3cc(C(N)CC(C)C)nn3)CC2)n1` (stereo partly drawn), the binding response (% of control) is 106% (inactive).
To `CCCCn1c(SCC(=O)NCCc2ccc(OC)c(OC)c2)nc2c1c(=O)n(C)c(=O)n2C` belongs 100% (inactive); to `N#C/C(=C\C1=C(N2CCOCC2)C(=C\c2ccccc2)/CC1)C(=O)Nc1ccccc1F`, 27% (active); to `COCC(C)NC(=O)COc1nncc2ccccc12` (stereo not drawn), 95% (inactive).
As for `CC(C)c1ccc(C(=O)NCCCc2ccccc2)cc1`, the binding response (% of control) is 98% (inactive).
Under `Cc1[nH]c2ccc(S(N)(=O)=O)cc2c1C` stands 100% (inactive); under `COC(=O)CCc1sc(Nc2ccc(Br)cc2)nc1-c1ccc(OC)cc1`, 106% (inactive).
As to `CCOc1ccc(S(=O)(=O)NCCCn2ccnc2)cc1NC(C)=O`, the binding response (% of control) is 97% (inactive).
Under `CCOc1ccc(NC(=O)Nc2cc(C)ccc2OC)cc1` stands 100% (inactive); under `Cc1ccc(N(CCC(=O)O)S(=O)(=O)c2cccc(C(F)(F)F)c2)cc1`, 102% (inactive).
Turning to `O=C(c1ccc(Br)o1)N(c1ccccn1)C1CCCCC1`, the binding response (% of control) was 98% (inactive).
`COc1cccc(Nc2ncccc2C(=O)O)c1`: the binding response (% of control) is 101% (inactive).
To `Cc1cccc(CSc2nnc(C)c(=O)n2N)c1` belongs 103% (inactive); to `Cc1ccccc1C(=O)NNC(=O)CN1C(=O)c2ccccc2C1=O`, 93% (inactive); to `Cn1c(=NC(=O)CSCC(=O)N2CCOCC2)sc2ccccc21`, 86% (inactive).
For `C=CCN(CC=C)S(=O)(=O)c1ccc(C(=O)Nc2sc3c(c2C(N)=O)CCCCC3)cc1`, the binding response (% of control) was 100% (inactive).
`COC(=O)c1cc(NC(=O)c2cc(C(C)(C)C)nn2Cc2cccc(C)c2)ccc1N1CCOCC1`: the binding response (% of control) was 99% (inactive).
To `Cc1ccc(NC(=S)N(CCCN2CCCC2)Cc2cccn2Cc2ccc(Cl)cc2)cc1` belongs 104% (inactive).
Under `O=C(CN1C(=O)c2cccnc2Oc2ccc(Cl)cc21)Nc1ccc(F)cc1` stands 103% (inactive).
Under `COc1ccc(CCn2c(NN=C3CCCC3)nc3c2c(=O)[nH]c(=O)n3C)cc1` stands 106% (inactive); under `O=C(NCc1ccccc1Cl)NC(=O)c1csc([N+](=O)[O-])c1`, 103% (inactive); under `COc1ccc(N2CCN(Cc3nnc(-c4ccccc4)o3)CC2)cc1`, 96% (inactive).
In the case of `CCc1ccc2nc(Nc3ncc(C(C)=O)c(C)n3)nc(C)c2c1`, the binding response (% of control) was 102% (inactive).
To `CCOc1nnc(C)c2c(C)n(-c3cccc(Cl)c3)nc12` belongs 91% (inactive).
To `Cc1ccc(S(=O)(=O)/N=S(\C)C(C)C)cc1` (stereo not drawn) belongs 101% (inactive); to `COc1ccc(SC[C@H](Cc2ccccc2)N2CCN(CCc3ccccc3)CCC2=O)cc1`, 107% (inactive).
Under `O=C(OCC1O[C@@H](OC(=O)c2cc(O)c(O)c(O)c2)[C@@H](OC(=O)c2cc(O)c(O)c(O)c2)[C@@H](OC(=O)c2cc(O)c(O)c(O)c2)[C@@H]1OC(=O)c1cc(O)c(O)c(O)c1)c1cc(O)c(O)c(O)c1` (stereo partly drawn) stands 1% (active); under `COc1ccccc1CC(=O)Nc1ccc([N+](=O)[O-])cc1OC`, 98% (inactive); under `CC(C)CC(=O)NC(=S)NCc1ccccc1`, 99% (inactive).
For the compound `O=C(O)CCCC(=O)Nc1ccc(Oc2cccc(C(F)(F)F)c2)nc1`, the binding response (% of control) was 105% (inactive).
`C=CCN1C=C2C(=O)C(C)(OC(=O)CCc3ccccc3)C(=O)C=C2C=C1c1ccc(C#N)cc1` (stereo not drawn): the binding response (% of control) is 103% (inactive).
Under `COc1ccc(-c2[nH]ncc2CN(C)Cc2c(C)n[nH]c2C)c(OC)c1` stands 109% (inactive).
Under `COc1cc2c(cc1OC)CN(C(=O)c1ccc(S(=O)(=O)N3CCCCCC3)cc1)CC2` stands 100% (inactive); under `O=C(NCCC1=CCCCC1)c1ccc(Cl)c([N+](=O)[O-])c1`, 106% (inactive).
To `CCCc1nnc(SCC(=O)N2C(C)CCCC2C)n1CC` (stereo not drawn) belongs 111% (inactive).
Consider `CC(C)C(=O)N1c2ccccc2NC2=C(C(=O)CCC2)C1c1ccc(N(C)C)cc1` (stereo not drawn), for which the binding response (% of control) is 106% (inactive).
On to `O=C(CCCO)N/N=C/c1cc(Br)ccc1O`, for which the binding response (% of control) is 102% (inactive).
Under `CCCCNC(=O)N1CCCC(N(C)CCc2ccc(OC)c(OC)c2)C1` (stereo not drawn) stands 102% (inactive); under `O=C1NCC(=O)N(Cc2ccccc2)/C1=C/c1ccccc1`, 91% (inactive).
`Cc1ccccc1CCN(CC(=O)NC1CCCCC1)C(=O)c1csnn1`: the binding response (% of control) was 97% (inactive).
Under `Cc1cccn2c(=O)c(/C=C3\SC(=S)N(CC(C)C)C3=O)c(NCCCOC(C)C)nc12` stands 86% (inactive).
Under `O=C(NC1CCN(Cc2ccccc2)CC1)c1ccc(Oc2cc(Cl)cc(Cl)c2)o1` stands 97% (inactive); under `COc1cccc(OC)c1C(=O)Nc1ccc(Cc2ccncc2)cc1`, 101% (inactive); under `c1ccc2c(c1)C(=NC1CCCCC1)NC2=NC1CCCCC1`, 104% (inactive).
Under `CC(C)CC(=O)N1CCN(Cc2ccccc2Br)CC1` stands 107% (inactive); under `C/C=C/c1ccc(OCCCCN2CCC(C)CC2)c(OC)c1`, 103% (inactive).
Turning to `O=C(O)c1cc(Cl)c(Cl)cc1C(=O)Nc1cccc2ncccc12`, the binding response (% of control) is 102% (inactive).
For `Cc1cc2cc(CNC(=O)c3cccs3)ccc2[nH]1`, the binding response (% of control) was 77% (inactive).
To `COC(=O)C1=NN(c2ccccc2)C2C(=O)N(c3ccccc3OC)C(=O)C12` (stereo not drawn) belongs 103% (inactive).
To `O=C(CN1CCN(C(=O)c2ccco2)CC1)Nc1ccc(Cl)c(C(F)(F)F)c1` belongs 104% (inactive).
Under `CCO[C@H]1OC(C(=O)N2CCOCC2)=C[C@@H](c2ccc3c(c2)OCO3)[C@@H]1CCCO` stands 104% (inactive).
Take `O=C(O)c1cccnc1NC1CCCC1`: the binding response (% of control) is 108% (inactive).
Consider `CCOC(=O)CN(C)S(=O)(=O)c1ccc(-c2cc(C(=O)OC)sc2C(F)(F)F)cc1`, for which the binding response (% of control) is 103% (inactive).
To `Cn1ccc(=Nc2ccc(NC(=O)c3ccc(N=c4ccn(C)c5ccc([N+](=O)[O-])cc45)cc3)cc2)cc1` belongs 105% (inactive); to `COc1ccc(C2CC(c3cccs3)=NN2c2nc(C)c(C(C)=O)s2)cc1OC` (stereo not drawn), 97% (inactive); to `CN(C)CCCN(C(=O)COc1ccccc1)c1nc2c(Cl)cccc2s1`, 108% (inactive).
To `COc1ccc(CNC(=O)C2CCN(S(C)(=O)=O)CC2)cc1` belongs 102% (inactive).
`CCc1nnc(NC(=O)c2sc3nc(C)cc(COC)c3c2N)s1`: the binding response (% of control) is 105% (inactive).
With `FC(F)(F)c1nc(-c2ccccc2)ncc1-c1nnnn1-c1ccccc1`, the binding response (% of control) was 100% (inactive).
To `O=C(O)/C=C\C(=O)Nc1ccc(OCc2ccccc2)cc1` belongs 98% (inactive).
`Cc1nc2cc(S(=O)(=O)C(F)(F)F)ccc2s1`: the binding response (% of control) was 101% (inactive).
To `Cc1ccc(S(=O)(=O)NC(=O)N2CCCC(C)(C)C2)cc1` belongs 98% (inactive).
For the compound `COc1ccc(C(=O)NCC(=O)N/N=C/c2ccc([N+](=O)[O-])o2)cc1OC`, the binding response (% of control) is 93% (inactive).

Source of the values: PubChem BioAssay AID1894 (NMMLSC, 2009).
